# Inconclusive results are not listed. Where a call stands in place of a potency, no number is given. Calls of active or inactive are those of the source. Unless noted, calls come from the whole dose curve; as a rule, active = well fitted curve in the direction sought with a large enough effect; inconclusive = small, poorly fitted or top-dose-only effect, or another doubt; inactive = no such curve, though single readings can be large; an effect the other way counts as inactive or inconclusive.
# Assays:
# [1] = P-glycoprotein substrates identified in KB-8-5-11 adenocarcinoma cell line, qHTS therapeutic library screen (AID 1346987); note: nearly all actives have a fitted effect of over 65% in size; note: potency is the fitted concentration of half-maximal effect
# Method in brief: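 Steps: plate 500 KB-8-5-11 cells/well in DMEM + 10% FCS (colchicine removed); pin compounds in dose-response; incubate 72 h, 37 degree C, 5% CO2; add CellTiter-Glo, 5 min; read luminescence.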
# [2] = qHTS assay to identify small molecule inhibitors of chordoma cells - UCH-2 (AID 1259356)
# [3] = target: Atrial natriuretic peptide receptor 1 (Homo sapiens) (UniProt P16066); assay: Natriuretic polypeptide receptor (hNpr1) antagonism - Pilot screen (AID 1347049; calls by dose curve;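 note: agonist-evoked cGMP luminescence read 20 min after hNppA addition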)
# Method in brief: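 Readout is cGMP-driven firefly luciferase luminescence in HEK293 cells carrying hNpr1 and a PDE5-domain GloSensor, read before and 20 min after 0.1 nM hNppA stimulation. Cells had 2% substrate reagent for 2 h and test compound for 30 min.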
# [4] = Natriuretic polypeptide receptor (hNpr1) antagonism - Pilot counterscreen GloSensor control cell line (AID 1347045; calls by dose curve)
# Method in brief: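 Luminescence was read before and 20 min after adding 50 uM SNP, which stimulates soluble guanylyl cyclase. The HEK293 cells expressing the GloSensor cGMP sensor had been preloaded with 2% reagent for 2 h and treated with compound.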
# [5] = P-glycoprotein substrates identified in KB-3-1 adenocarcinoma cell line, qHTS therapeutic library screen (AID 1346986); settings: KB-3-1 parental cells viability, CellTiter-Glo, 72 h; at 44.5 µM (top of the series) unless noted; note: nearly all actives have a fitted effect of over 60% in size
# Method in brief: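 Cells seeded 500/well in DMEM/10% FCS; compounds pinned in dose-response; 72 h incubation; CellTiter-Glo added, 5 min, luminescence. KB-8-5-11 run ±tariquidar to test reversal of P-gp resistance.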
# Sequence of Atrial natriuretic peptide receptor 1 (Homo sapiens) (P16066 whole entry, looked up): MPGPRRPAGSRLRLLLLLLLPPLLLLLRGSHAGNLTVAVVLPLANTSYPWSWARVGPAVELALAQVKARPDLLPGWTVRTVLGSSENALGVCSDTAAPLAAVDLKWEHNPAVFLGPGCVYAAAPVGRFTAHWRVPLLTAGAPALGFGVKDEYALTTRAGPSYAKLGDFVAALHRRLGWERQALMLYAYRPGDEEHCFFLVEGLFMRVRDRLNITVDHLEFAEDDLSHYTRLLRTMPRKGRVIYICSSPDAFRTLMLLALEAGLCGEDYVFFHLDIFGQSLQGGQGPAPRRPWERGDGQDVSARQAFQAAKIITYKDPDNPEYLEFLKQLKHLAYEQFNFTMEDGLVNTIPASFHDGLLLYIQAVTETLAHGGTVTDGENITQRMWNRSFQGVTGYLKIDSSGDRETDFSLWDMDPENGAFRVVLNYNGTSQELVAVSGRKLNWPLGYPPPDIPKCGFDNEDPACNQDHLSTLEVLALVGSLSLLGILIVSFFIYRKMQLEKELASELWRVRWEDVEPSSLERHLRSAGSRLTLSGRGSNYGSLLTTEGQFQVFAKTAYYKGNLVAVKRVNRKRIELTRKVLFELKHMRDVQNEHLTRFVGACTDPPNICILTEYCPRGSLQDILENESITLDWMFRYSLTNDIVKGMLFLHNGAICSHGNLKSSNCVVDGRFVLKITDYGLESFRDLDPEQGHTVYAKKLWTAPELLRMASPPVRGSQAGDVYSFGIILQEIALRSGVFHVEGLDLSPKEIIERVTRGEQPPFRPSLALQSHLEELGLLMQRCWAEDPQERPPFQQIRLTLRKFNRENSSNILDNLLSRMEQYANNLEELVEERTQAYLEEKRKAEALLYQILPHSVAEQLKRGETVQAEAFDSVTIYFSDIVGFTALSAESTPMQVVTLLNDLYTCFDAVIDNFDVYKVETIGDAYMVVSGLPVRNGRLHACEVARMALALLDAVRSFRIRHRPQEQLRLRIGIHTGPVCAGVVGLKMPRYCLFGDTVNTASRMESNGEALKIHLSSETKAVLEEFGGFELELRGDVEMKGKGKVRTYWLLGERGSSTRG
structure (smiles),measurement,setting,value
CSc1ccc2c(c1)N(CCC1CCCCN1C)c1ccccc1S2 (stereo not given),Potency,[1],18.4 µM (active)
c1ccc2c(CC3=NCCN3)cccc2c1,Potency,[1],inactive
COCCOC(=O)C1=C(C)NC(C)=C(C(=O)OC/C=C/c2ccccc2)C1c1cccc([N+](=O)[O-])c1 (stereo not given),outcome,[2],inactive
same,outcome,[3],inactive
CCCCCCCCCCCCCCCC(=O)NCCO,outcome,[2],inactive
same,Potency,[1],inactive
same,outcome,[3],inactive
COC(=O)C1=C(C)NC(C)=C(C(=O)OC)C1c1ccccc1[N+](=O)[O-],outcome,[2],inactive
same,outcome,[3],inactive
CC(C)(O)c1ccccc1CC[C@@H](SCC1(CC(=O)O)CC1)c1cccc(/C=C/c2ccc3ccc(Cl)cc3n2)c1,Potency,[1],inactive
Cc1cc(N)c2ccccc2[n+]1CCCCCCCCCC[n+]1c(C)cc(N)c2ccccc21,outcome,[2],inactive
same,Potency,[1],inactive
same,outcome,[4],inactive
same,outcome,[3],inactive
CCC(=O)Nc1ccc(O)cc1,Potency,[1],inactive
O=c1[nH]cnc2c1ncn2[C@@H]1O[C@H](CO)[C@@H](O)[C@H]1O,outcome,[5],inactive
same,Potency,[1],inactive
CCCn1cnc2c1c(=O)n(CCCCC(C)=O)c(=O)n2C,outcome,[2],inactive
same,Potency,[1],inactive
same,outcome,[4],inactive
same,outcome,[3],inactive
C#CCN(C)Cc1ccccc1,outcome,[2],inactive
same,Potency,[1],inactive
same,outcome,[4],inactive
same,outcome,[3],inactive
CC1(C)[C@@H]2CC[C@@]1(C)C(=O)C2,Potency,[1],inactive
CN(C)CCCN1c2ccccc2Sc2ccc(Cl)cc21,outcome,[2],inactive
same,outcome,[4],inactive
same,outcome,[3],inactive
C[C@]12C[C@H](O)[C@H]3[C@@H](CCC4=CC(=O)CC[C@@]43C)[C@@H]1CC[C@@H]2C(=O)CO,outcome,[2],inactive
same,outcome,[4],inactive
same,outcome,[3],inactive
C=Cc1c(C)c2cc3[nH]c(cc4nc(cc5nc(cc1[nH]2)C(C)=C5CCC(=O)O)C(CCC(=O)O)=C4C)c(C)c3C=C,outcome,[2],inactive
same,Potency,[1],inactive
same,outcome,[3],inactive

# — PubChem BioAssay (NCATS)
